Where “and” joins values, the source holds several entries; their conditions need not be identical. Equal entries are not always repeated. Inconclusive results are not listed. Entries that show only a call come without a potency. Calls of active or inactive are those of the source. Unless noted, calls follow the shape of the dose curve; as a rule, active = well fitted curve in the direction sought with a large enough effect in the repeat runs; inconclusive = weak or mixed curves; inactive = no such curve, though single readings can be large; an effect the other way counts as inactive or inconclusive.
Legend:
[1] = qHTS assay to identify small molecule agonists of the RXR signaling pathway - cell viability counter screen (AID 1159529); also: series mostly up to about 77 µM; nearly all actives have a fitted effect of over 50% in size
Summary of the method: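 Cell viability is measured by CellTiter-Glo luminescence, 30 min at room temperature, in wells already read for beta-lactamase. Engineered HEK 293T cells (RXR-alpha-UAS-bla) are dosed 16 hr at 37 C. Tetraoctyl ammonium bromide serves as positive control.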

[2] = qHTS assay to identify small molecule antagonists of the retinoid acid receptor (RAR) signaling pathway - cell viability counter screen (AID 1159551); also: nearly all actives have a fitted effect of over 35% in size
Summary of the method: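 Retinol-stimulated (1 uM final) C3RL4 cells, compound 6 h, 37 C; readout CellTiter-Glo luminescence (ATP) after 30 min RT incubation.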

[3] = qHTS assay to identify small molecule antagonists of the estrogen related receptor (ERR) signaling pathway - cell viability counter screen (AID 1224818); also: series mostly up to about 46 µM
Summary of the method: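 After a 6 h pre-incubation, ERR cells were dosed by pin tool with compounds, positive/negative controls or DMSO alone. Following 17.5 h at 37 C and 30 min with CellTiter-Fluor, fluorescence was recorded.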

[4] = qHTS assay to identify small molecule antagonists of the estrogen related receptor signaling pathway with the pleiotropic PPARgamma coactivator (PGC) cell viability counter screen (AID 1224822; also: series mostly up to about 46 µM)
Summary of the method: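 PGC/ERR cells were plated at 2,000 per well and allowed 6 h to settle before compound addition. Following 17.5 h at 37 C, CellTiter-Fluor reagent was added and fluorescence was read 30 min later.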

[5] = target: Luciferin 4-monooxygenase (Photinus pyralis) (UniProt P08659); experiment: qHTS assay to identify small molecule inhibitors of firefly luciferase (AID 1224835); also: series mostly up to about 120 µM; nearly all actives have a fitted effect of over 25% in size
Luciferin 4-monooxygenase (Photinus pyralis), sequence (P08659 whole entry, looked up): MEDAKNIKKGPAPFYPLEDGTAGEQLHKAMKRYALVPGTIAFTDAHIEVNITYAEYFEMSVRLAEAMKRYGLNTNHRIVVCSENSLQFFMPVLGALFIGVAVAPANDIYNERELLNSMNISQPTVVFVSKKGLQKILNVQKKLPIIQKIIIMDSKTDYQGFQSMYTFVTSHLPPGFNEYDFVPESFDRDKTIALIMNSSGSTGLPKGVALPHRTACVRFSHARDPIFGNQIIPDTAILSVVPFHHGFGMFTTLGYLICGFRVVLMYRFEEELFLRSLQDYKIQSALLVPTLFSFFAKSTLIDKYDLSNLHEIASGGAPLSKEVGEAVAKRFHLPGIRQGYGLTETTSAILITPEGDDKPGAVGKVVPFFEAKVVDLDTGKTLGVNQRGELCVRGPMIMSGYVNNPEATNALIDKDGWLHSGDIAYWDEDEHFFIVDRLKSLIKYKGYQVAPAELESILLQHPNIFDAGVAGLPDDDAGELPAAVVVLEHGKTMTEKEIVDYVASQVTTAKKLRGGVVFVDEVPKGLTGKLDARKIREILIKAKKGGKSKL
Summary of the method: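 Biochemical qHTS: compounds run as interplate titrations against purified firefly enzyme, with D-luciferin and ATP each at its KM concentration. Light output recorded by CCD imaging.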

[6] = qHTS assay to identify small molecule agonists of the constitutive androstane receptor (CAR) signaling pathway - cell viability counter screen (AID 1224836); also: series mostly up to about 92 µM; nearly all actives have a fitted effect of over 45% in size
Summary of the method: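 Counter screen multiplexed with the CAR reporter readout: HepG2 cells co-transfected with hCAR and the CYP2B6-2.2kb construct receive a 15-concentration compound series and 0.75 uM PK11195 (final), then CellTiter-Fluor fluorescence is read after 23 h.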

[7] = qHTS assay to identify small molecule antagonists of the constitutive androstane receptor (CAR) signaling pathway - cell viability counter screen (AID 1224837); also: series mostly up to about 92 µM; nearly all actives have a fitted effect of over 45% in size
Summary of the method: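 Counter screen run in HepG2-CYP2B6-hCAR cells: 4 hr settle, compound titration (15 concentrations) with 50 nM CITCO, 23 hr at 37 C/5% CO2, CellTiter-Fluor fluorescence.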

[8] = target: Nuclear receptor subfamily 1 group I member 3 (Homo sapiens) (UniProt Q14994); experiment: qHTS assay to identify small molecule antagonists of the constitutive androstane receptor (CAR) signaling pathway (AID 1224838);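 also: HepG2 cells stably expressing hCAR with CYP2B6 luciferase reporter stimulated by CITCO; nearly all actives have a fitted effect of over 40% in size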
Nuclear receptor subfamily 1 group I member 3 (Homo sapiens), sequence (Q14994 whole entry, looked up): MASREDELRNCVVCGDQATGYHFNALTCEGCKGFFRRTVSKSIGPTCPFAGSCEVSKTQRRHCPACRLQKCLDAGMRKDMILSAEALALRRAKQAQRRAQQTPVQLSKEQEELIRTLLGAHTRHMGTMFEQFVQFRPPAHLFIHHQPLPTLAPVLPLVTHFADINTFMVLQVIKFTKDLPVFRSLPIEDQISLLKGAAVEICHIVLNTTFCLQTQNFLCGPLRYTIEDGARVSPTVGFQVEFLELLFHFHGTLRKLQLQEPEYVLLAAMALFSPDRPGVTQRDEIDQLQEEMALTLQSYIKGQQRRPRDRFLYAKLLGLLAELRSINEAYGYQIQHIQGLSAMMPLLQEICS
Summary of the method: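 Cell line: HepG2 double-stable for hCAR and CYP2B6-2.2kb reporter. Agonist: CITCO, 50 nM final. Compounds: 15 concentrations, 24 h, 37 C. Detection: ONE-Glo luminescence.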

[9] = target: Nuclear receptor subfamily 1 group I member 3 (Homo sapiens) (UniProt Q14994); experiment: qHTS assay to identify small molecule agonists of the constitutive androstane receptor (CAR) signaling pathway (AID 1224839); also: nearly all actives have a fitted effect of over 15% in size; also: potency is read from the fitted curve at half-maximal effect
Summary of the method: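 A 15-concentration quantitative screen uses HepG2 cells co-transfected stably with human CAR and CYP2B6-2.2kb reporter. Treatment lasts 24 h with 0.75 uM PK11195 final present; ONE-Glo luminescence is the signal.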

[10] = qHTS assay to identify small molecule antagonists of the estrogen related receptor signaling pathway with the pleiotropic PPARgamma coactivator (PGC) from Tox21 10K library - cell viability counter screen (AID 1224840; active = well fitted cell-killing curve with a large enough effect in the repeat runs, not every such curve was filed as active; also: nearly all actives have a fitted effect of over 40% in size)
Summary of the method: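 Following seeding of 2,000 PGC/ERR cells/well and 6 hours' incubation, test compounds were delivered in DMSO. The plates then sat 17.5 hours at 37 C before a fluorogenic live-cell protease reagent (CellTiter-Fluor) was read after 30 min.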

[11] = target: Thyrotropin receptor (Homo sapiens) (UniProt P16473); experiment: qHTS assay to identify small molecule agonists of the thyroid stimulating hormone receptor (TSHR) signaling pathway (AID 1224843; calls by dose curve; also: nearly all actives have a fitted effect of over 45% in size)
Thyrotropin receptor (Homo sapiens), sequence (P16473 whole entry, looked up): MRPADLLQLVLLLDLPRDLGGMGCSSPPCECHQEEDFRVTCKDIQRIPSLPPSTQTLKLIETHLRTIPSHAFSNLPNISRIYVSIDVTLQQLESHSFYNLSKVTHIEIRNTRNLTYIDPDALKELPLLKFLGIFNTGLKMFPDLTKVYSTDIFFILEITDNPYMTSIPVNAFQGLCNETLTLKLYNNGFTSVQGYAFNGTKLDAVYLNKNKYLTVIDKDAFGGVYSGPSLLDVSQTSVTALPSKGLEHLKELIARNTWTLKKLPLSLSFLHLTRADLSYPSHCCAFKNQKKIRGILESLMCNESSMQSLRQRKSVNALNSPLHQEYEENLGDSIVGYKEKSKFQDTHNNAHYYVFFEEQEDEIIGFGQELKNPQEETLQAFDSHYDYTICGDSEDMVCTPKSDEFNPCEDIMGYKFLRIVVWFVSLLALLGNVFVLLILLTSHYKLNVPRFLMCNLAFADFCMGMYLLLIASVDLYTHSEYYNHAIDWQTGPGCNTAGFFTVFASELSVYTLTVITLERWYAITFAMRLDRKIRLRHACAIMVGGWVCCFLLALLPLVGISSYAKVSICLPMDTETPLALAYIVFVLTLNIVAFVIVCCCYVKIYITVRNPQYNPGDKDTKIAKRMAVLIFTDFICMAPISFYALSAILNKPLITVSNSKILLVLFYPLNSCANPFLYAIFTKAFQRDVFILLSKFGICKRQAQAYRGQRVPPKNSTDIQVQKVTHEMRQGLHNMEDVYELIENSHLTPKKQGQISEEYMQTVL
Summary of the method: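 TSHR-HEK293 cells in agonist mode, 30 min room-temperature step, then cAMP measured by competitive HTRF (cAMP-d2 with anti-cAMP cryptate) after 1 h at room temperature. Tested at 15 concentrations in triplicate.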

[12] = qHTS assay to identify small molecule antagonists of the retinoic acid receptor (RAR) signaling pathway (AID 1159552; also: nearly all actives have a fitted effect of over 50% in size)
Summary of the method: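 Quantitative HTS in C3RL4 RARE-luciferase reporter cells. Compounds were added with 1 uM (final) retinol; luminescence was read after 6 hr.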

[13] = qHTS assay to identify small molecule antagonists of the estrogen related receptor (ERR) signaling pathway from Tox21 library - cell viability counter screen (AID 1224834); also: nearly all actives have a fitted effect of over 30% in size
Summary of the method: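 After 17.5 h of compound exposure at 37 C, ERR cells are incubated with CellTiter-Fluor for 30 min and fluorescence intensity serves as the viability measure.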

[14] = qHTS assay to identify small molecule antagonists of the estrogen related receptor signaling pathway with the pleiotropic PPARgamma coactivator (PGC) from Tox21 10K library (AID 1224841; call rule not given here; also: series mostly up to about 92 µM; actives are mostly falling curves and most rising ones were filed inactive; nearly all actives have a fitted effect of over 50% in size)
Summary of the method: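 qHTS antagonist format: PGC/ERR cells, 2k/well, compound in DMSO by pin transfer after 6 h attachment, 18 h treatment at 37 C, One-Glo luminescence read at 30 min.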

[15] = qHTS assay to identify small molecule agonists of the estrogen related receptor signaling pathway with the pleiotropic PPARgamma coactivator (PGC) from Tox21 10K library (AID 1224842); also: nearly all actives have a fitted effect of over 15% in size
Summary of the method: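 PGC/ERR reporter cell line, 2,000 cells per well, incubated 6 h at 37 C before 23 nL compound in DMSO was added. After 18 h at 37 C, One-Glo luminescence read following 30 min at room temperature.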

[16] = qHTS assay to identify small molecule agonists of the retinoic acid receptor (RAR) signaling pathway (AID 1159553)
Summary of the method: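 Reporter readout comes from luciferase under RARE control in C3RL4 cells; compound exposure lasts 6 hr at 37 C in 5% CO2, and luminescence is recorded following a 30 min room-temperature incubation with reagent.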

CN1C(=O)CC[C@H]1c1cccnc1
outcome [1]: inactive
outcome [2]: inactive
outcome [3]: inactive
outcome [4]: inactive
Potency [5]: inactive
Potency [6]: inactive
Potency [7]: inactive
outcome [8]: inactive
Potency [9]: inactive
Potency [10]: inactive
outcome [11]: inactive

CC(=O)c1ccc(O)cc1
outcome [1]: inactive
outcome [2]: inactive
Potency [5]: inactive
Potency [6]: inactive
Potency [7]: inactive
outcome [8]: inactive
Potency [9]: inactive
Potency [10]: inactive
outcome [11]: inactive

CN(C)c1ccc(O)c2c1C[C@H]1C[C@H]3[C@H](N(C)C)C(=O)C(C(N)=O)=C(O)[C@@]3(O)C(=O)C1=C2O
outcome [1]: inactive
outcome [2]: inactive
Potency [5]: inactive
Potency [6]: inactive
Potency [7]: inactive
outcome [8]: inactive
Potency [9]: inactive
outcome [11]: inactive

O=C1c2ccccc2CCc2ccccc21
outcome [1]: inactive
outcome [2]: inactive
outcome [12]: inactive
Potency [13]: inactive
Potency [5]: inactive
Potency [6]: inactive
outcome [8]: inactive
Potency [9]: 31.3 µM (active) and 26.6 µM (active)
Potency [10]: inactive
Potency [14]: inactive
outcome [15]: inactive
outcome [11]: inactive

C=C(C)[C@H]1CC=C(C)C(=O)C1
outcome [1]: inactive
outcome [2]: inactive
Potency [13]: inactive
Potency [5]: inactive
Potency [6]: inactive
Potency [10]: inactive
outcome [11]: inactive

CNC(=O)Oc1ccc2c(c1)[C@]1(C)CCN(C)[C@@H]1N2C
outcome [1]: inactive
outcome [2]: inactive
outcome [3]: inactive
outcome [4]: inactive
Potency [13]: inactive
Potency [5]: inactive
Potency [6]: inactive
Potency [7]: inactive
outcome [8]: inactive
Potency [9]: inactive
outcome [11]: inactive

Cc1ccc(C(C)C)c(O)c1
outcome [1]: inactive
outcome [2]: inactive
outcome [12]: inactive
Potency [16]: inactive
Potency [5]: inactive
Potency [6]: inactive
outcome [8]: inactive
Potency [10]: inactive
Potency [14]: inactive
outcome [15]: inactive

CC(=O)CC(C)(C)O
outcome [1]: inactive
outcome [2]: inactive
outcome [12]: inactive
Potency [16]: inactive
Potency [5]: inactive
Potency [6]: inactive
Potency [10]: inactive
Potency [14]: inactive
outcome [15]: inactive
outcome [11]: inactive

COc1ccc(N)c(C)c1
outcome [1]: inactive
outcome [2]: inactive
Potency [5]: inactive
Potency [6]: inactive
outcome [8]: inactive
Potency [9]: inactive
outcome [11]: inactive

Cc1ccc([N+](=O)[O-])cc1S(=O)(=O)O
outcome [1]: inactive
outcome [2]: inactive
outcome [12]: inactive
Potency [16]: inactive
Potency [5]: inactive
Potency [6]: inactive
Potency [7]: inactive
Potency [14]: inactive
outcome [15]: inactive
outcome [11]: inactive

CCOC(=O)c1ccc(N)cc1
outcome [1]: inactive
outcome [2]: inactive
outcome [12]: inactive
Potency [6]: inactive
Potency [7]: inactive
outcome [8]: inactive
Potency [9]: inactive
Potency [10]: inactive
outcome [11]: inactive

CCCCCCCC=O
outcome [1]: inactive
outcome [2]: inactive
Potency [13]: inactive
Potency [5]: inactive
Potency [6]: inactive
Potency [10]: inactive

OC1C(O)C(O)C(O)C(O)C1O (configuration not stated)
outcome [1]: inactive
outcome [2]: inactive
Potency [13]: inactive
Potency [5]: inactive
Potency [6]: inactive
Potency [7]: inactive
outcome [11]: inactive

c1ccc2c(c1)Cc1ccccc1-2
outcome [1]: inactive
outcome [2]: inactive
outcome [12]: inactive
Potency [16]: inactive
Potency [5]: inactive
Potency [6]: inactive
Potency [7]: inactive
Potency [10]: inactive
outcome [11]: inactive

CCCCCCO
outcome [1]: inactive
outcome [2]: inactive
outcome [12]: inactive
Potency [16]: inactive
Potency [5]: inactive
Potency [6]: inactive
outcome [8]: inactive
Potency [9]: inactive
outcome [11]: inactive

CCc1ccccc1CC
outcome [1]: inactive
outcome [2]: inactive
Potency [13]: inactive
Potency [5]: inactive
Potency [6]: inactive
Potency [7]: inactive
Potency [10]: inactive
Potency [14]: inactive
outcome [15]: inactive
outcome [11]: inactive

O=C(O)CCCCCCCCC(=O)O
outcome [1]: inactive
outcome [2]: inactive
outcome [12]: inactive
Potency [16]: inactive
Potency [5]: inactive
Potency [6]: inactive
outcome [8]: inactive
Potency [9]: inactive
Potency [10]: inactive
Potency [14]: inactive
outcome [15]: inactive
outcome [11]: inactive

C[Si]1(C)O[Si](C)(C)O[Si](C)(C)O[Si](C)(C)O1
outcome [1]: inactive
outcome [2]: inactive
Potency [13]: inactive
Potency [5]: inactive
Potency [6]: inactive
outcome [8]: inactive
Potency [9]: inactive
Potency [10]: inactive
outcome [11]: inactive

CC1(C)OC[C@@H]2O[C@@]3(C(=O)O)OC(C)(C)O[C@H]3[C@@H]2O1
outcome [1]: inactive
outcome [2]: inactive
outcome [12]: inactive
Potency [16]: inactive
Potency [5]: inactive
Potency [6]: inactive
Potency [7]: inactive
outcome [8]: inactive
Potency [9]: inactive
Potency [10]: inactive
outcome [11]: inactive

COc1ccc(OC)cc1
outcome [1]: inactive
outcome [2]: inactive
Potency [13]: inactive
Potency [5]: inactive
Potency [6]: inactive
Potency [7]: inactive
outcome [8]: inactive
Potency [9]: inactive
Potency [14]: inactive
outcome [15]: inactive
outcome [11]: inactive

CC(=O)OCCOC(C)=O
outcome [1]: inactive
outcome [2]: inactive
Potency [5]: inactive
Potency [6]: inactive
Potency [7]: inactive
outcome [8]: inactive
Potency [9]: inactive
Potency [10]: inactive
outcome [11]: inactive

From PubChem BioAssay (Tox21)
